Experimental data published in PubChem BioAssay AID1159580 (chemical genetic matrix, 2015).
Values joined by “and” are separate entries in the source; they are usually repeats but may differ in a detail not shown here. Identical values can stand only once. About 2,000 (36%) of roughly 5,500 compounds were called active. About 18% were inconclusive and are not listed. No stated cut-off is given here; in the data, active means normalized growth mostly below about 0.91 (no sharp cut-off); inconclusive means no clear call, values can overlap the other calls; inactive means mostly above about 0.92. The list shows a part of the results.

Test: chemical genetic growth profiling, strain panel (AID 1159580);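 further: tested at 20 µM; growth read once vehicle control cultures reached saturation at 30 °C; 1 = growth at the plate median or of vehicle wells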
Settings: S. cerevisiae deletion strains, growth OD

Measured: normalized growth

CC(C)NNC(=O)c1ccncc1
inactive: locus YAL013W, strain DEP1, stronger effect = lower value 1.01 | locus YAL021C, strain ccr4, stronger effect = lower value 1.02 | locus YAL026C, strain drs2, stronger effect = lower value 1.03 | locus YAL030W, strain snc1, stronger effect = lower value 0.997 | locus YAL040C, strain CLN3, stronger effect = lower value 0.985 | locus YBL061C, strain skt5, stronger effect = lower value 1.01 | locus YBR009C, strain hhf1, stronger effect = lower value 1.01 | locus YBR021W, strain FUR4, stronger effect = lower value 1 | locus YBR023C, strain chs3, stronger effect = lower value 1.01 | locus YBR171W, strain sec66, stronger effect = lower value 1.01 | locus YBR229C, strain ROT2, stronger effect = lower value 1 | locus YBR231C, strain swc5, stronger effect = lower value 1.03 | locus YBR279W, strain paf1, stronger effect = lower value 1.01 | locus YCL011C, strain gbp2, stronger effect = lower value 1.02 | locus YCL016C, strain dcc1, stronger effect = lower value 1.01 | locus YCL029C, strain bik1, stronger effect = lower value 1.02 | locus YCL061C, strain MRC1 (second series), stronger effect = lower value 0.986 | locus YCL069W, strain vba3, stronger effect = lower value 1.02 | locus YCR088W, strain abp1, stronger effect = lower value 1.02 | locus YDL005C, strain med2, stronger effect = lower value 1 | locus YDL035C, strain GPR1, stronger effect = lower value 1.01 | locus YDL040C, strain nat1, stronger effect = lower value 1 | locus YDL074C, strain BRE1, stronger effect = lower value 1.02 | locus YDL101C, strain DUN1, stronger effect = lower value 1 | locus YDL134C, strain PPH21, stronger effect = lower value 1.01 | locus YDL185W, strain tfp1, stronger effect = lower value 1.01 | locus YDL192W, strain arf1, stronger effect = lower value 1.02 | locus YDR001C, strain nth1, stronger effect = lower value 1 | locus YDR069C, strain doa4, stronger effect = lower value 1 | locus YDR101C, strain arx1, stronger effect = lower value 1.01 | locus YDR137W, strain rgp1, stronger effect = lower value 1.01 | locus YDR150W, strain NUM1, stronger effect = lower value 0.994 and 0.996 | locus YDR159W, strain sac3, stronger effect = lower value 0.978 | locus YDR162C, strain NBP2, stronger effect = lower value 1.01 | locus YDR195W, strain ref2 0.961 | locus YDR297W, strain sur2, stronger effect = lower value 1 | locus YDR318W, strain mcm21, stronger effect = lower value 1.02 | locus YDR334W, strain swr1, stronger effect = lower value 1.03 | locus YDR335W, strain msn5, stronger effect = lower value 1.01 | locus YDR363W, strain ESC2, stronger effect = lower value 1.02 | locus YDR388W, stronger effect = lower value 1.01 | locus YDR392W, strain spt3, stronger effect = lower value 1.03 | locus YDR502C, strain sam2, stronger effect = lower value 1.01 | locus YEL003W, strain gim4, stronger effect = lower value 1 | locus YEL037C, strain rad23, stronger effect = lower value 1.02 | locus YEL061C, strain CIN8 (second series), stronger effect = lower value 1.01 | locus YEL061C, strain CIN8, stronger effect = lower value 1 | locus YER002W, strain NOP16, stronger effect = lower value 1.01 | locus YER015W, strain faa2, stronger effect = lower value 1.02 | locus YER016W, strain bim1, stronger effect = lower value 1.01 | locus YER110C, stronger effect = lower value 1.02 | locus YER111C, strain swi4, stronger effect = lower value 0.999 | locus YER155C, strain BEM2 (second series), stronger effect = lower value 1.04 | locus YER155C, strain BEM2, stronger effect = lower value 1 | locus YER167W, strain BCK2, stronger effect = lower value 1.01 | locus YFR010W, strain ubp6, stronger effect = lower value 1.02 | locus YGL078C, strain dbp3, stronger effect = lower value 1.02 | locus YGL086W, strain mad1, stronger effect = lower value 1.01 | locus YGL167C, strain pmr1, stronger effect = lower value 0.996 | locus YGL173C, strain kem1, stronger effect = lower value 1.03 | locus YGL227W, strain vid30, stronger effect = lower value 0.998 | locus YGL240W, strain doc1, stronger effect = lower value 1.01 | locus YGL248W, strain PDE1, stronger effect = lower value 0.996 | locus YGL253W, strain hxk2, stronger effect = lower value 1.03 | locus YGR078C, strain PAC10, stronger effect = lower value 1.01 | locus YGR135W, strain pre9, stronger effect = lower value 1.01 | locus YGR229C, strain SMI1, stronger effect = lower value 1 and 0.992 | locus YGR252W, strain gcn5, stronger effect = lower value 1.05 | locus YHR013C, strain ard1, stronger effect = lower value 1.02 | locus YHR027C, strain rpn1, stronger effect = lower value 1.01 | locus YHR030C, strain SLT2, stronger effect = lower value 1 | locus YHR079C, strain IRE1 (second series), stronger effect = lower value 1.02 | locus YHR094C, strain hxt1, stronger effect = lower value 1.01 | locus YHR129C, strain ARP1, stronger effect = lower value 1 | locus YHR142W, strain chs7, stronger effect = lower value 1.03 | locus YHR200W, strain rpn10, stronger effect = lower value 1.02 | locus YIL066C, strain RNR3, stronger effect = lower value 1.02 | locus YIL073C, strain SPO22, stronger effect = lower value 1.04 | locus YIL125W, strain kgd1, stronger effect = lower value 1.01 | locus YIR030C, strain dcg1, stronger effect = lower value 1.02 | locus YJL092W, strain hpr5, stronger effect = lower value 1.01 | locus YJL095W, strain BCK1 (second series), stronger effect = lower value 1.02 | locus YJL095W, strain BCK1, stronger effect = lower value 1.02 | locus YJL115W, strain asf1, stronger effect = lower value 0.988 | locus YJL129C, strain trk1, stronger effect = lower value 0.998 | locus YJL134W, strain LCB3, stronger effect = lower value 1.01 | locus YJL154C, strain vps35, stronger effect = lower value 1.01 | locus YJL164C, strain tpk1, stronger effect = lower value 1.01 | locus YJL166W, strain qcr8, stronger effect = lower value 1.01 | locus YJL168C, strain set2, stronger effect = lower value 1.02 | locus YJL187C, strain SWE1 (second series), stronger effect = lower value 1.01 | locus YJL187C, strain SWE1, stronger effect = lower value 1.01
